HT1080 IDH1KD tx: HT-1080 IDH1 knockdown cell toxicity (counter line). HT-1080 IDH1 knockdown viability, ATP luminescence, 48 h. Potency, µM (titrated, usually from 46.1 µM), most hits filed as cytotoxic. hit rate 2% among 360,000
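Knockdown cells (IDH1KD HT-1080) received compounds 2 h after plating at 750 cells/well and were kept 48 h at 37 °C in 5% FBS RPMI. A CellTiter-Glo luminescence read gave % activity for curve fitting.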
IL-1B inflam inh: inhibitors of inflammasome signaling (IL-1 beta secretion). THP-1 LPS/ATP IL-1B secretion, AlphaLISA, 16 h; active compounds read low. activity change, % at 57.5 µM. hit rate 4.7% among 360,000. AID 743279; in the data active = activity change below about -50%; inconclusive = mostly about -30% to -49%
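THP-1 cells pretreated 1 hr with compounds (up to 57.5 uM final), then stimulated with LPS (250 ng/mL final) plus ATP (1.25 mM final); secreted IL-1B measured by AlphaLISA after 16 hr, decreased signal indicating inhibition.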
HT1080NT lethal: kills 2HG-producing HT-1080-NT fibrosarcoma cells | hit rate 1.6% among 360,000 | Potency, µM (top dose mostly 46.1 µM), actives largely listed as cytotoxic | AID 686970 | HT-1080-NT fibrosarcoma viability, CellTiter-Glo ATP luminescence, 48 h;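 note: NT is the 2HG producing partner of a matched IDH1 knockdown line; nearly all actives have a fitted effect of over 55% in size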
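HT-1080-NT fibrosarcoma cells (2HG-overproducing), 750 cells/well in RPMI with 5% FBS, dosed after 2 h and incubated 48 h at 37C. CellTiter-Glo luminescence normalized to DMSO and no-cell wells; concentration-response curves fitted and classed.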
TDP1 cell CPT: DT40-hTDP1 cell growth loss with CPT; chicken DT40 Tdp1-/-;hTDP1 cells + 20 nM CPT, ATP luminescence, 48 h; Potency, µM (series often up to 46.2 µM), usual class: inhibitors; hit rate 12% among 420,000; AID 686979; note: nearly all actives have a fitted effect of over 55% in size
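Chicken DT40 Tdp1-/- cells stably complemented with human TDP1 were seeded at 400 cells/well in medium containing 20 nM camptothecin, exposed to pin-transferred compounds, and grown at 37 °C for at least 48 hr. Viability was read as ATP luminescence.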
TDP1 cell noCPT: qHTS for Inhibitors of human tyrosyl-DNA phosphodiesterase 1 (TDP1): qHTS in cells in absence of CPT; hit rate 15% among 420,000; AID 686978, 2013; DT40 Tdp1-/- hTDP1 cells, no CPT, ATP luminescence, 48 h; Potency, µM (titrated, usually from 46.2 µM), usual class: inhibitors; note: nearly all actives have a fitted effect of over 55% in size
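Chicken DT40 Tdp1-/- cells complemented with human TDP1, screened without camptothecin (DMSO vehicle only), 400 cells/well. Compounds pin-transferred, cells incubated at 37 °C for at least 48 hr. Growth read as ATP-dependent luminescence (CellTiter-Glo, 30 min at RT).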
A number is an active result; n = inactive; u = inconclusive; x = no result given; ! = repeats disagree. An excerpt weighted towards active compounds, which were near 19% of everything screened. Unless noted, calls come from the whole dose curve; as a rule, active = well fitted curve in the direction sought with a large enough effect; inconclusive = small, poorly fitted or top-dose-only effect, or another doubt; inactive = no such curve, though single readings can be large; an effect the other way counts as inactive or inconclusive.

SMILES	HT1080 IDH1KD tx	IL-1B inflam inh	HT1080NT lethal	TDP1 cell CPT	TDP1 cell noCPT
Cc1cccc(C2NC(=O)c3ccccc3N2)c1 (centres undefined)	u	n	u	3.3µM	5.2µM
Cc1cccc(CNC(=O)CCCn2c(=O)c3cccn3c3ccc(F)cc32)c1	x	x	x	u	23µM
COc1ccc(CNC(=O)NCc2ccc(OC)c(OC)c2)cc1OC	n	n	n	n	n
CN(CC(=O)Nc1cccc(F)c1)C(=O)CCCn1c(=O)oc2ccccc21	n	n	n	u	n
Fc1ccc(/C=C\c2nccc3c2[nH]c2ccccc23)cc1	23µM	-78	u	u	u
COc1ccc(COc2ccccc2C(=O)NCc2ccccc2)cc1F	n	n	n	u	u
C=C(C)CC1(NC(C)c2ccccc2)CCCCC1 (centres undefined)	n	n	n	23µM	u
COc1ccc(/C=N/NC(=O)C(=O)Nc2ccccn2)cc1OC	n	n	n	n	n
Nc1ccc(/C=C/c2ccnc3ccccc23)c(N)c1	x	x	x	10µM	u
c1ccc(-c2noc(CN3CCN(c4ccccc4)CC3)n2)cc1	n	n	n	n	n
CN(C)c1ccc2nc3c(=O)[nH]c(=O)nc-3n(CC(O)C(O)C(O)CO)c2c1 (centres undefined)	n	n	n	u	u
CCOC(=O)[C@]12CCC=C1N(Cc1cccc3ccccc13)C(=O)[C@H](CC(=O)NCc1cccs1)C2	n	-69	u	u	u
O=C1c2cccc3cccc(c23)C(=O)N1OS(=O)(=O)c1ccc(Cl)cc1	n	n	n	u	18.4µM
CCC(=O)Nc1ccc(C2C(=O)c3ccccc3C2=O)cc1	n	n	n	16µM	21µM
Cc1nc2cc(NC(=O)NCc3ccc4c(c3)OCO4)ccc2o1	n	n	n	n	n
CCc1c(CN2CCN(c3cccc(C)c3)C(C)C2)csc1C (centres undefined)	x	x	x	u	n
COc1cc(OC)c(NS(=O)(=O)c2c(C)nc3sc(C)cn3c2=O)cc1Cl	x	x	x	u	14.6µM
O=C(NCCCN1CCOCC1)C(=O)N/N=C/c1ccc2c(c1)OCO2	n	n	n	n	n
Cc1nc(Nc2nc(CSc3nc4ccccc4[nH]3)cc(=O)[nH]2)nc2ccccc12	4.6µM	-87	4.1µM	4.1µM	6.5µM
COc1ccccc1NC(CC(=O)c1ccccc1)C(=O)OCC(=O)c1ccc(C)c(C)c1 (centres undefined)	n	n	n	10µM	16µM
CCOc1ccc(CCN2C(=S)N([C@@H](CC(C)C)CN3CCCC3CN3C(=S)NC[C@@H]3Cc3ccc(O)cc3)C[C@@H]2CC(C)C)cc1 (some centres undefined)	u	u	n	u	16µM
COc1ccc(/C(O)=C/c2nc3ccc(C(=O)NCCc4cccc(C)c4)cc3[nH]c2=O)cc1OC	n	n	n	2.9µM	2.3µM
CC(C)Cc1ccc(S(=O)(=O)Nc2ccc3[nH]c(=O)[nH]c3c2)cc1	n	n	n	16µM!	26µM
COc1ccc(C)cc1S(=O)(=O)N(C)CC(=O)NC1CCCCCC1	n	n	n	n	n
Clc1ccc(/C=C/c2ncc3ccccn23)cc1	n	u	n	n	n
SMILES	HT1080 IDH1KD tx	IL-1B inflam inh	HT1080NT lethal	TDP1 cell CPT	TDP1 cell noCPT
COCCCN1CN=C(Nc2nc3ccccc3o2)NC1	n	n	n	n	n
CCCn1c(Nc2nc3ccccc3n2C)nc2ccccc21	16µM	-99	13µM	n	u
CCc1ccccc1N1CC(c2nc3ccccc3n2Cc2cccc(C)c2)CC1=O (centres undefined)	x	x	x	10µM	13µM
COc1ccccc1-c1csc(C(C)(O)c2ccccc2)n1 (centres undefined)	n	n	n	14.6µM	u
COCCn1c(C)cc(O)c(C(c2ccccc2OC)N2CCCCC2)c1=O (centres undefined)	x	x	x	n	n
COc1ccc(/C=N/N2C(C)CCCC2C)cc1OC (centres undefined)	n	n	n	n	n
O=C(NCCc1nnc2n1CCN(Cc1ccc3c(c1)CCO3)CC2)c1ccco1	x	x	x	n	n
COC(=O)c1ccc(N2C(c3cc(OC)cc(OC)c3)=Cc3ccc(OC)cc3C2CC(=O)c2ccco2)cc1 (centres undefined)	n	n	n	u	u
COCCN(C(=O)CSc1nnc(-c2ccccc2F)o1)c1c(N)n(CC(C)C)c(=O)[nH]c1=O	n	n	n	n	n
COC(=O)c1ccccc1NC(=O)CCCOc1cc(=O)n(C)c2ccccc12	n	n	n	u	u
Cc1ccccc1CN1CCN(CC(=O)NC(C)c2ccccc2)CC1 (centres undefined)	n	n	n	n	n
CCOCCCNC(=O)Cn1ncc2c([nH]c3ccc(C)cc32)c1=O	x	x	x	u	n
O=C(N/N=C/c1cc(Cl)cc([N+](=O)[O-])c1O)c1cc(-c2ccccn2)nc2ccccc12	u	n	u	6.5µM	15µM
COc1ccccc1-c1cncnc1NCc1cccs1	x	x	x	n	n
S=C(NCCc1ccccc1)NCCc1ccccc1	n	n	n	u	u
COc1cccc(-n2ccn(CC(=O)NCCc3ccccc3)c(=O)c2=O)c1	n	n	n	n	n
C=CCn1c(CCNC(=O)c2ccc(Cl)c(Cl)c2)nnc1SCCOc1ccc(OC)cc1	u	u	u	u	26µM
CN(CC(O)COc1ccc(OCC(O)CN(C)C2CCCCC2)cc1)C1CCCCC1 (centres undefined)	u	n	n	u	u
COc1ccc(NC(=O)C(c2ccccc2)N2CCN(c3ccccn3)CC2)cc1Cl (centres undefined)	n	n	n	23µM	u
COCCC(=O)N1CCC(Oc2ccc(C(=O)NCCC3=CCCCC3)cc2)CC1	n	n	n	16.4µM	u
Cc1cccc(C(=O)Nc2ccc(S(=O)(=O)N(Cc3ccccc3)c3ccccc3)cc2)c1	x	x	x	u	10µM
c1ccc(-c2csc(Nc3ccccn3)n2)cc1	n	-55	n	n	u
CCCc1cc(N2CCN(c3ccccc3F)CC2)n2cnnc2n1	x	x	x	18µM	26µM
COc1cc(NS(=O)(=O)c2ccc(-c3cc(C)no3)cc2)cc(OC)c1	x	x	x	1.8µM	2.1µM
COc1ccc(CNC(=O)Cn2cnc3c(OCc4ccccc4)ncnc32)cc1	n	n	n	n	u
SMILES	HT1080 IDH1KD tx	IL-1B inflam inh	HT1080NT lethal	TDP1 cell CPT	TDP1 cell noCPT
O=C(CSc1nc(-c2cccs2)cc(C(F)(F)F)n1)NCc1ccccc1	u	n	n	u	23µM
Cc1ccc(-c2c3c(=O)n(C)c(=O)n(C)c3c3cnc4ccccc4n23)cc1	x	x	x	n	n
C=CCOn1c(=O)c(-c2cccs2)[n+]([O-])c2ccccc21	n	n	n	23.1µM	u
COc1ccc(Nc2cc(C(=O)NCCCN(C)C3CCCCC3)c3ccccc3n2)cc1	x	x	x	15µM	21µM
COC(=O)/C(C#N)=C/c1c(Oc2cccc(C)c2C)nc2ccccn2c1=O	n	n	n	n	n
CCc1nc2ccc(C(=O)Nc3cccc(NS(C)(=O)=O)c3)cn2c1N(C)CCCc1ccccc1	u	n	u	u	u
COc1ccccc1-c1nnc2sc(COc3ccc(Cl)cc3)nn12	n	-86	n	u	16µM

Compound activity as filed in PubChem BioAssay.
